Test results as given in PubChem BioAssay (NCATS).
Inconclusive results are not listed. Active and inactive are the calls of the source. Unless noted, the call rests on the fitted dose curve; in most records, active means well fitted curve in the direction sought with a large enough effect; inconclusive means small, poorly fitted or top-dose-only effect, or another doubt; inactive means no such curve, though single readings can be large; an effect the other way counts as inactive or inconclusive.

Tests used:
[1] = AP1 Signaling Pathway (AID 357; active means well fitted curve in either direction with a large enough effect, not every such curve was filed as active; further: on the % scale 0 is the no-effect control and ±100 the full control effect)
How it was run: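 Titration-series screen for positive or negative modulators of EC50 EGF-induced signaling in ME-180 cells carrying an AP-1-driven beta-lactamase reporter. After 5 hours at 37 degrees Celsius, CCF4 460nm/530nm emission ratio gave %Activity; AC50 values derived.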

[2] = molecular target: Cytochrome P450 1A2 (Homo sapiens) (UniProt P05177); experiment: p450-cyp1a2 (AID 410; calls by dose curve; further: potency means the concentration at half of the fitted maximal effect;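 on activity change, negative = inhibition: -100% = full effect of reference inhibitor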)
Chain of Cytochrome P450 1A2 (Homo sapiens) (P05177 whole entry, looked up): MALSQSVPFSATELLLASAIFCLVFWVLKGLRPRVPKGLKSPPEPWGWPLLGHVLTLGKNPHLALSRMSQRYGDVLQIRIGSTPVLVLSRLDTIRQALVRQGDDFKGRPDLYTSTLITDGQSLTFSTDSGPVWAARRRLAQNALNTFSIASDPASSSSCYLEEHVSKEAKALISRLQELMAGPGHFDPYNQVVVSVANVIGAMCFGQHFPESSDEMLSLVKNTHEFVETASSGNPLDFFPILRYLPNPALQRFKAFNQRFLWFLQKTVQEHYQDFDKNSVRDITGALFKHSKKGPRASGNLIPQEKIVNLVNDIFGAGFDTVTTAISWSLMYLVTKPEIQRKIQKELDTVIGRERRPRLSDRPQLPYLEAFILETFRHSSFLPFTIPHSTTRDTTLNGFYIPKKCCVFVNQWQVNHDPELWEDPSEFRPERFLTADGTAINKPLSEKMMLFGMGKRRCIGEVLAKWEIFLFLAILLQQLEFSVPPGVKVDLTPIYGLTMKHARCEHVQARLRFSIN
How it was run: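 Luminescent demethylation readout: Luciferin-ME (100uM, equal to Km) turned over by 20nM CYP1A2 for 60 min at room temperature after NADPH regeneration addition, following 10 min compound preincubation. Normalization used 57 uM furafylline as full inhibition.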

[3] = Stat Signaling Pathway (AID 446; active means well fitted curve in either direction with a large enough effect, not every such curve was filed as active;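 further: ME-180 cervical cancer cells given 40 pM IL-6 alongside compound; SIE-controlled beta-lactamase reporter measured as 460/530 nm FRET emission ratio; on the % scale 0 is the no-effect control and ±100 the full control effect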)
How it was run: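 Normalization used AC90 stimulation (300 pM IL-6) and AC90 inhibition (125 nM pan-JAK inhibitor at 40 pM IL-6). The underlying signal is SIE-driven beta-lactamase in ME-180 cells after 5 h IL-6 exposure with compound.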

[4] = molecular target: Glucocorticoid receptor (Homo sapiens) (UniProt P04150); experiment: GR-GFP Redistribution (AID 450;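 active means compounds whose dose series gives a full or clear partial fitted curve of increased nuclear translocation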; further: potency means the concentration at half of the fitted maximal effect); settings: U2OS GR-GFP nuclear translocation, laser cytometry, 2 h
Chain of Glucocorticoid receptor (Homo sapiens) (P04150 whole entry, looked up, the tested form may be a part): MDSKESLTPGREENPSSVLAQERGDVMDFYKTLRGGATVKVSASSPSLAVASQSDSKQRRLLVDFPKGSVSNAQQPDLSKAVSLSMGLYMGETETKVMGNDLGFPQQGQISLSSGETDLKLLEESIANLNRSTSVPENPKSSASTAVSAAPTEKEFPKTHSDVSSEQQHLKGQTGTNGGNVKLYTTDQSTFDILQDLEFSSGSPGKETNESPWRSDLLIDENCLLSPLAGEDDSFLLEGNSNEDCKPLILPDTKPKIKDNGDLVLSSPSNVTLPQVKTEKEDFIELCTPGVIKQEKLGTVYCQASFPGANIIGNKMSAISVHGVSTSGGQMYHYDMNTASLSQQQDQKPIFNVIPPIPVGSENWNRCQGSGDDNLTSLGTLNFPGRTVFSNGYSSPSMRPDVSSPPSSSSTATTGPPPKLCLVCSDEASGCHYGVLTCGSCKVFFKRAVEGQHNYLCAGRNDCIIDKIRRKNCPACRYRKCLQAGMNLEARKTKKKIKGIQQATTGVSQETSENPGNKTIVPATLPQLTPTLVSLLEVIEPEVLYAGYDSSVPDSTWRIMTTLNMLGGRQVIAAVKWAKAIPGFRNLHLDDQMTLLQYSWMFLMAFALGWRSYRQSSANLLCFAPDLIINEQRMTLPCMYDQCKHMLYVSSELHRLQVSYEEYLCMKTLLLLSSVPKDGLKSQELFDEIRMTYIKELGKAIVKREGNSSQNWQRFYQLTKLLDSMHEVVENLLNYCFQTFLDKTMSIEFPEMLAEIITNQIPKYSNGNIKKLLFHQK

[5] = molecular target: Glucocorticoid receptor (Homo sapiens) (UniProt P04150); experiment: GR-EFC Redistribution (AID 451; calls by dose curve; further: potency means the concentration at half of the fitted maximal effect); settings: CHO-K1 GR-EFC translocation, beta-gal luminescence, 2 h
How it was run: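 Translocation of GR-ED fusion to nuclear EA restores b-gal, read by luminescence after 1 h room-temperature detection. Engineered CHO-K1 biosensor cells, 1,000/well, exposed 2 h at 37 C to titrations up to 46 uM final.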

[6] = molecular target: Mitogen-activated protein kinase 10 (Mus musculus) (UniProt Q61831); experiment: JNK3 AlphaScreen Assay (AID 530; active means well fitted curve in either direction with a large enough effect, not every such curve was filed as active;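 further: kinase came from lysate of stimulated human HepG2 cells; signal reports phosphorylation of biotinylated GST-cJun 1-79 at Ser73 with 10 µM ATP; on the % scale 0 is the no-effect control and ±100 the full control effect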)
How it was run: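 qHTS titrations with 15 min compound pre-incubation before adding ATP (10 uM final). Read-out: AlphaScreen of Ser73-phosphorylated biotin-GST-cJun using HepG2 lysate JNK3 activated by IL-1β and TNFα.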

[7] = qHTS Assay for Lipid Storage Modulators (AID 1519; calls by dose curve); settings: Drosophila S3 cells, BODIPY lipid droplet/cell ratio, laser cytometry, cells loaded with oleic acid
How it was run: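 Cells seeded at 5,000 per well were treated with compounds over a concentration series and loaded with oleic acid (400 uM, as added). Lipid droplet fluorescence (488 nm excitation, 500-530 nm channel) was read by laser-scanning cytometry and normalized to 20 uM Triacsin C.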

[8] = molecular target: 3',5'-cyclic-AMP phosphodiesterase 4B (Homo sapiens) (UniProt Q07343); experiment: qHTS Assay for Inhibitors of PDE-IV (AID 607; active means well fitted activation curve with a large enough effect in the main read-out, with a control signal flat, not every such curve was filed as active; further: % of control where 0% means no effect)
Chain of 3',5'-cyclic-AMP phosphodiesterase 4B (Homo sapiens) (Q07343 whole entry, looked up): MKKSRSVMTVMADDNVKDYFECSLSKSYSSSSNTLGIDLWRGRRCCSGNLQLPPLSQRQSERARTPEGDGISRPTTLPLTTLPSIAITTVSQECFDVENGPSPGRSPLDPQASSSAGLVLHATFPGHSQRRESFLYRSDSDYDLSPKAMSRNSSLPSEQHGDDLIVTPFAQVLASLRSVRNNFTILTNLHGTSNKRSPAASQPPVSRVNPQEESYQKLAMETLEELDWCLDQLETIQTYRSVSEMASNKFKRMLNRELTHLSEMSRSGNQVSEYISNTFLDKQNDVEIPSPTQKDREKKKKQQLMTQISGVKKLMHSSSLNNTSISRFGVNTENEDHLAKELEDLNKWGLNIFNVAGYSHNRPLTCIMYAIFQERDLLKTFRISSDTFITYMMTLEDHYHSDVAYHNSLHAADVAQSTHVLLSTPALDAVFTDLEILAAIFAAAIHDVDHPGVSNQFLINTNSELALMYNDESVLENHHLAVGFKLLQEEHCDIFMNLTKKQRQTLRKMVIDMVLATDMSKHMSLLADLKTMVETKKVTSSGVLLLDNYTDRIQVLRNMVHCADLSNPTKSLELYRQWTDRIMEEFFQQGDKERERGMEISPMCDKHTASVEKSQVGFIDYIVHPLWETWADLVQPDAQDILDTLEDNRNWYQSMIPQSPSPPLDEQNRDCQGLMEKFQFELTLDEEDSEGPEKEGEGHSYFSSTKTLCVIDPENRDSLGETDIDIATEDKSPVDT
How it was run: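 HEK293 ACTOne cells with CNG channel (1000/well), endogenous PDE4; membrane potential dye, compounds up to 22.9 uM final. Fluorescence Ex 535/Em 590; RO 20-1724 (100 uM final) as reference.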

[9] = molecular target: ATP-dependent 6-phosphofructokinase (Trypanosoma brucei brucei) (UniProt O15648); experiment: qHTS Assay to Find Inhibitors of T. brucei phosphofructokinase: hit validation (AID 492961);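 further: luminescence reports ADP formed as PFK phosphorylates fructose-6-phosphate with ATP; on the % scale 0 is the no-effect control and ±100 the full control effect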
Chain of ATP-dependent 6-phosphofructokinase (Trypanosoma brucei brucei) (O15648 whole entry, looked up): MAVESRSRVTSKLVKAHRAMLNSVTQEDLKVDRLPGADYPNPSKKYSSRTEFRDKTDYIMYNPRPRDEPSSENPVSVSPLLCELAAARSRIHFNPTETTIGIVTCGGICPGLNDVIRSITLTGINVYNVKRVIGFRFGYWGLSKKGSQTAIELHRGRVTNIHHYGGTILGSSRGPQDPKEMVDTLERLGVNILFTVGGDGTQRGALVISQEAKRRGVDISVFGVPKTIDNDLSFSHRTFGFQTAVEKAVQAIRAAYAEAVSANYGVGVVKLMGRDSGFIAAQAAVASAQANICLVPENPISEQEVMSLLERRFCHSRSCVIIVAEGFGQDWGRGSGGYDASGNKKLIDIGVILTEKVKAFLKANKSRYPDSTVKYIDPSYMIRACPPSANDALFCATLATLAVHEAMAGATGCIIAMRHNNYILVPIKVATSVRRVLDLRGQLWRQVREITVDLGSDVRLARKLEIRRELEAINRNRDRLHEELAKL
How it was run: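 ADP-Glo luminescence read-out of ADP formed by 1.25 nM PFK from 0.1 mM ATP and 0.5 mM F6P (TEA pH 8.0, 45 min, RT). Compounds titrated; activity normalized to no-enzyme and full-enzyme controls.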

[10] = molecular target: Ubiquitin carboxyl-terminal hydrolase 1 (Homo sapiens) (UniProt O94782); experiment: Inhibitors of USP1/UAF1: Pilot qHTS (AID 504865); further: nearly all actives have a fitted effect of over 35% in size; further: potency means the concentration at half of the fitted maximal effect
Chain of Ubiquitin carboxyl-terminal hydrolase 1 (Homo sapiens) (O94782 whole entry, looked up): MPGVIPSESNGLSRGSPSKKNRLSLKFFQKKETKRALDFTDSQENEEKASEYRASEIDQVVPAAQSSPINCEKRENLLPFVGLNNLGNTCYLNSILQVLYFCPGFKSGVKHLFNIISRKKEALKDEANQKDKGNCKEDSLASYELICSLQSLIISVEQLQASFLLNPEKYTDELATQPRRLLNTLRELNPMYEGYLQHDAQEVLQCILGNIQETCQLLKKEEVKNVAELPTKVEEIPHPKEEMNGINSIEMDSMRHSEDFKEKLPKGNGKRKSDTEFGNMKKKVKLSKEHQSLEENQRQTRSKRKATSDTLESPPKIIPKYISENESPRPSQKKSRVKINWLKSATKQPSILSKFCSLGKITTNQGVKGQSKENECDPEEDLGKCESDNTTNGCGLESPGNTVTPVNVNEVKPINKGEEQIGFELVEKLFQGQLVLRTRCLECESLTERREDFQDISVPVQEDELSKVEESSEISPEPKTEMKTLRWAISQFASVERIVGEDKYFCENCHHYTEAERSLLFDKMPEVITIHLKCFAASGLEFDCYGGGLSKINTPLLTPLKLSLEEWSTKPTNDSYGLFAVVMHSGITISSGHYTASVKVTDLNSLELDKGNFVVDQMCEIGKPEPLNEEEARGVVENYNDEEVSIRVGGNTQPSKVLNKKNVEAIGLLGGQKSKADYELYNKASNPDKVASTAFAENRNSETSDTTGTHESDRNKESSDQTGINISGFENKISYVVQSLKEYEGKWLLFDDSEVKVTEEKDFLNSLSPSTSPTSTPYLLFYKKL
How it was run: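 1nM USP1/UAF1 + cpd, 15 min RT; start w/ Ub-Rho 150nM final; kinetic FL 480/540 nm, 6 reads q60 s. Buffer 50mM HEPES pH 7.8, 0.5mM EDTA, 1mM TCEP, 0.01% Tween-20, 0.1 mg/ml BSA.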

[11] = molecular target: Luciferin 4-monooxygenase (Photinus pyralis) (UniProt P08659); experiment: Biochemical firefly luciferase enzyme assay for NPC (AID 624030);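 further: purified P. pyralis luciferase at 10 nM with luciferin and ATP substrate; 0% = DMSO and -100% = full luciferase inhibition by PTC124 control; nearly all actives have a fitted effect of over 70% in size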
Chain of Luciferin 4-monooxygenase (Photinus pyralis) (P08659 whole entry, looked up): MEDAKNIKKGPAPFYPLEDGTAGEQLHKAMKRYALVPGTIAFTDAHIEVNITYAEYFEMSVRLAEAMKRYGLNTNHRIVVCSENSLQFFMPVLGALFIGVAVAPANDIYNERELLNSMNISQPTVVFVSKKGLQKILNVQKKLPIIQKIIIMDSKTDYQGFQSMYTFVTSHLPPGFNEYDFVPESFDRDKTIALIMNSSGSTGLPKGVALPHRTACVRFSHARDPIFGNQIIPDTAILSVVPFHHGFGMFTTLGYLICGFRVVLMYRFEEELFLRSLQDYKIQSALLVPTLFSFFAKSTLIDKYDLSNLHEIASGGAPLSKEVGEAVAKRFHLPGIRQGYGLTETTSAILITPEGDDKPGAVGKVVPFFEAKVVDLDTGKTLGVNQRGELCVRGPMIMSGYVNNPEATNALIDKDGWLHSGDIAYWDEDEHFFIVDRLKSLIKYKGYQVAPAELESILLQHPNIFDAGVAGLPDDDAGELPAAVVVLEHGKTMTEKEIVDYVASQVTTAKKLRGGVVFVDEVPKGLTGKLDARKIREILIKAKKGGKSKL
How it was run: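 Direct inhibition of firefly luciferase enzyme (10 nM final, 50 mM Tris Acetate) assessed by luminescence within 5 minutes. Percent activity scaled between DMSO and PTC124 positive control, with concentration-effect curves classified by fit quality and response.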

[12] = qHTS profiling for inhibitors of Plasmodium falciparum proliferation (AID 504749);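 further: 0% = DMSO vehicle and full inhibition = artemisinin control; nearly all actives have a fitted effect of over 60% in size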; settings: P. falciparum in erythrocytes, SYBR Green DNA, 72 h
How it was run: (§1)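 SYBR Green fluorescence of parasite DNA, read after lysis and overnight dark incubation, measured growth over 72 h in erythrocyte culture at 0.3% parasitemia and 2.5% hematocrit. Data normalised to DMSO and 0.29 uM artemisinin, with plate-drift correction.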

C2A = experiment: as above; settings: P. falciparum in erythrocytes, SYBR Green DNA, 72 h; series mostly up to 28.7 µM
How it was run: as §1

CP192 = experiment: as above; settings: P. falciparum in erythrocytes, SYBR Green DNA, 72 h; series mostly up to 28.7 µM
How it was run: as §1

CP211 = experiment: as above; settings: P. falciparum in erythrocytes, SYBR Green DNA, 72 h; series mostly up to 28.7 µM
How it was run: as §1

CP266 = experiment: as above; settings: P. falciparum in erythrocytes, SYBR Green DNA, 72 h; series mostly up to 12.8 µM
How it was run: as §1

CP315 = experiment: as above; settings: P. falciparum in erythrocytes, SYBR Green DNA, 72 h; series mostly up to 28.7 µM
How it was run: as §1

CP329 = experiment: as above; settings: P. falciparum in erythrocytes, SYBR Green DNA, 72 h; series mostly up to 28.7 µM
How it was run: as §1

FAB9 = experiment: as above; settings: P. falciparum in erythrocytes, SYBR Green DNA, 72 h; series mostly up to 28.7 µM
How it was run: as §1

[13] = NFAT Signaling Pathway (AID 444; active means well fitted curve in either direction with a large enough effect, not every such curve was filed as active); settings: Jurkat NFAT-bla M1, carbachol, beta-lactamase ratio, 5 h; at 17.2 µM (top of the series)
How it was run: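 Read-out: CCF4 FRET ratio (460 nm/530 nm) after 1 h RT dye loading, used for %activity and AC50 from titration series. Cells: Jurkat NFAT-β-lactamase/M1 line, treated with compound plus 1 uM carbachol for 5 h, 37 °C.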

[14] = measured here: cell count channel max response
[15] = measured here: lipid channel max response
[16] = at 28.7 µM (top of the series), parasite line A
[17] = at 28.7 µM (top of the series), parasite line B

CC[C@H]1CN2CC[C@@H]1C[C@H]2[C@@H](O)c1ccnc2ccc(OC)cc12
-1.96%: max response [7, 14]
inactive: outcome [1] | Potency [2] | outcome [3] | Potency [4] > 20.6 µM | Potency [5] > 20.6 µM | outcome [6] | activity change, negative = inhibition ([7]; at 25.7 µM (top of the series)) -3.88%
-5.46%: max response [7, 15]

N[C@H]1C[C@H]1c1ccccc1
5.35%: max response [7, 14]
active: Potency [2] 5.01 µM
inactive: outcome [1] | outcome [3] | outcome [6] | Potency [8] | activity change, negative = inhibition ([7]; at 25.7 µM (top of the series)) -0.294% | Potency [9] | Potency [10] | Potency [11] | activity, negative = inhibition [12, 16] 10.1% | activity, negative = inhibition [12, 17] 3.27% | Potency (C2A) | Potency (CP192) | Potency (CP211) | Potency (CP266) | Potency (CP315) | Potency (CP329) | Potency (FAB9)
3.84%: max response [7, 15]

CC(C)N(CC[C@@](C(N)=O)(c1ccccc1)c1ccccn1)C(C)C
inactive: outcome [1] | Potency [2] | outcome [3] | outcome [6] | Potency [8] | activity change, negative = inhibition ([7]; at 25.7 µM (top of the series)) 0.14% | Potency [9] | Potency [10] | Potency [11] | activity, negative = inhibition [12, 16] 9.42% | activity, negative = inhibition [12, 17] 2.7% | Potency (C2A) | Potency (CP192) | Potency (CP211) | Potency (CP266) | Potency (CP315) | Potency (CP329) | Potency (FAB9)
-13.9%: max response [7, 14]
-14.1%: max response [7, 15]

C(#CCN1CCCC1)CN1CCCC1
inactive: outcome [1] | Potency [2] | outcome [3] | Potency [4] > 20.6 µM | Potency [5] > 20.6 µM | outcome [6] | activity change, negative = inhibition ([7]; at 25.7 µM (top of the series)) 0.99% | Potency [10]
10.3%: max response [7, 15]
10.9%: max response [7, 14]

O=[N+]([O-])O[C@H]1CO[C@H]2[C@H]1OC[C@@H]2O[N+](=O)[O-]
inactive: outcome [1] | Potency [2] | outcome [3] | Potency [4] > 20.6 µM | Potency [5] > 20.6 µM | outcome [6] | Potency [8] | activity change, negative = inhibition ([7]; at 25.7 µM (top of the series)) -2.81%
-3.6%: max response [7, 15]
-2.42%: max response [7, 14]

Oc1ccc2c3c1O[C@H]1[C@@H](O)CC[C@]4(O)[C@H](C2)N(CC2CCC2)CC[C@@]314
inactive: outcome [1] | activity change, negative = inhibition [13] -1.63% | outcome [3] | Potency [4] > 20.6 µM | Potency [5] > 20.6 µM | outcome [6] | activity change, negative = inhibition ([7]; at 25.7 µM (top of the series)) -2.99% | Potency [10]
0.408%: max response [7, 15]
3.75%: max response [7, 14]

C=C[C@]12CN(C)[C@H]3C1[C@@]1(C(=O)Nc4ccccc41)[C@H]1C[C@H]2[C@H]3CO1
inactive: outcome [1] | Potency [2] | outcome [3] | Potency [4] > 20.6 µM | Potency [5] > 20.6 µM | outcome [6] | Potency [8] | activity change, negative = inhibition ([7]; at 25.7 µM (top of the series)) -5.3% | Potency [10]
-11.8%: max response [7, 14]
-17.8%: max response [7, 15]

CCN(CC)C(=O)N[C@H]1C=C2c3cccc4[nH]cc(c34)C[C@@H]2N(C)C1
-15.1%: max response [7, 14]
active: Potency [10] 35.5 µM
-15.7%: max response [7, 15]
inactive: outcome [1] | outcome [3] | Potency [4] > 20.6 µM | Potency [5] > 20.6 µM | outcome [6] | Potency [8] | activity change, negative = inhibition ([7]; at 25.7 µM (top of the series)) -1.39%

CNC(=O)N(C)c1nnc(C(C)(C)C)s1
inactive: outcome [1] | activity change, negative = inhibition [13] -5.4% | activity change, negative = inhibition ([7]; at 57.5 µM (top of the series)) 6.39%
25.2%: max response [7, 15]
16.4%: max response [7, 14]

O=c1ccc2cc(O[C@H]3O[C@@H](CO)[C@@H](O)[C@@H](O)[C@@H]3O)c(O)cc2o1
1.01%: max response [7, 14]
0.833%: max response [7, 15]
inactive: Potency [4] > 20.6 µM | Potency [5] > 20.6 µM | outcome [6] | activity change, negative = inhibition ([7]; at 25.7 µM (top of the series)) -1.03% | Potency [9] | Potency [10] | Potency [11] | activity, negative = inhibition ([12]; at 12.8 µM (top of the series), parasite line A) 3.87% | activity, negative = inhibition ([12]; at 12.8 µM (top of the series), parasite line B) -4.9% | Potency (C2A) | Potency (CP192) | Potency (CP211) | Potency (CP266) | Potency (CP315) | Potency (CP329) | Potency (FAB9)

C[C@H]1CC[C@@]2(NC1)O[C@@H]1C[C@H]3[C@@H]4CC=C5C[C@@H](O)CC[C@]5(C)[C@@H]4CC[C@]3(C)[C@@H]1[C@@H]2C
0.522%: max response [7, 14]
-7.85%: max response [7, 15]
inactive: Potency [2] | outcome [3] | Potency [4] > 20.6 µM | Potency [5] > 20.6 µM | outcome [6] | activity change, negative = inhibition ([7]; at 25.7 µM (top of the series)) -1.61% | Potency [10]

COc1cc(N)c(Cl)cc1C(=O)N[C@@H]1CN2CCC1CC2
3.73%: max response [7, 14]
7.11%: max response [7, 15]
inactive: Potency [2] | Potency [4] > 46 µM | Potency [5] > 46 µM | Potency [8] | activity change, negative = inhibition ([7]; at 57.5 µM (top of the series)) 7.47% | Potency [9] | Potency [11] | activity, negative = inhibition [12, 16] -0.396% | activity, negative = inhibition [12, 17] 5.5% | Potency (C2A) | Potency (CP192) | Potency (CP211) | Potency (CP266) | Potency (CP315) | Potency (CP329) | Potency (FAB9)

C[N+]1(C)CCO[C@](O)(c2ccc(-c3ccc([C@]4(O)C[N+](C)(C)CCO4)cc3)cc2)C1
6.3%: max response [7, 14]
5.83%: max response [7, 15]
inactive: Potency [2] | activity change, negative = inhibition [13] -13.9% | Potency [4] > 20.6 µM | Potency [5] > 20.6 µM | outcome [6] | Potency [8] | activity change, negative = inhibition ([7]; at 25.7 µM (top of the series)) -0.651%

CC[C@H](CO)NC(=O)[C@H]1C=C2c3cccc4[nH]cc(c34)C[C@@H]2N(C)C1
active: Potency [10] 17.8 µM
inactive: outcome [1] | Potency [4] > 20.6 µM | Potency [5] > 20.6 µM | outcome [6] | Potency [8] | activity change, negative = inhibition ([7]; at 25.7 µM (top of the series)) 0.62%
2.54%: max response [7, 15]
3.2%: max response [7, 14]
